This is a sample that favours compounds with a hit; in the whole collection about 27% have one here.
CYP2C9 inh = human CYP2C9 inhibition; CYP2C9 Supersomes, luciferin-H conversion, luminescence; inhibition, % at 5 µM; 20% of 96,000 active;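 active = blocking of liver enzyme CYP2C9 beyond about 50% at 5 µM, limit read from the data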
sEH inhibitor = blocks human soluble epoxide hydrolase activity. AID 707. 0.34% of 91,000 active. inhibition, % at 2 µM. recombinant human sEH enzymatic activity assay; in the data active = inhibition above about 80%
Target sequence (P34913 whole entry, looked up): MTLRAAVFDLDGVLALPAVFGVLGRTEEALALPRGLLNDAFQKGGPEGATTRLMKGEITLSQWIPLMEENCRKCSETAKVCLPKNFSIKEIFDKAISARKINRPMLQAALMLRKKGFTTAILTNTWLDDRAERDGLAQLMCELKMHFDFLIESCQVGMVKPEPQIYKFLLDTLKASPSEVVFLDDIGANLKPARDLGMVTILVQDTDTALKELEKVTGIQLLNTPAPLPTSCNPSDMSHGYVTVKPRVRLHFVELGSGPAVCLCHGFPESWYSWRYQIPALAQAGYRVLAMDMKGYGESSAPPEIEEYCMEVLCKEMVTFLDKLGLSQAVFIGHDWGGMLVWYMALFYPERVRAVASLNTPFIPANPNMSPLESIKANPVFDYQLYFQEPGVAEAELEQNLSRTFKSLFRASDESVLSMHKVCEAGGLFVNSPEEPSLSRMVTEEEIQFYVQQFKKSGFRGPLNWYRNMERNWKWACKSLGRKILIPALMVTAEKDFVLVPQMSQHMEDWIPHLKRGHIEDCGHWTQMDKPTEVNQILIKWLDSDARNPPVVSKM
CYP2C19 inhib = inhibitors of human CYP2C19. CYP2C19 Supersomes, luciferin-H EGE luminescence, 30 min. inhibition, % at 5 µM. 21% of 96,000 active. P33261;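 active = CYP2C19 inhibition above a set limit at 5 µM in the primary screen, cut at about 50% in these data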;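 also: plate controls were negative control wells for no effect and 2.5 mM tranylcypromine positive control for full effect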
CYP2C9 activ = increases human cytochrome P450 2C9 activity. P11712. recombinant CYP2C9, luciferin-H conversion, luminescence; hits give high values; factor 1 = untreated enzyme, 0 = blocked. activation factor at 5 µM. 1.4% of 96,000 active;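 active = activation factor of 2 or more for CYP2C9 at a 5 µM dose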;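 also: 0 = sulfaphenazole-blocked wells and 1 = vehicle-only wells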
sEH act = activators of human soluble epoxide hydrolase; 0.04% of 91,000 active; purified human sEH enzymatic activity, activator screen; activation, % at 2 µM; in the data active = activation above about 37%
CYP2C19 activ = activators of human cytochrome P450 2C19; P33261; recombinant CYP2C19, luciferin-H EGE luminescence; hits give high values; 0 = fully inhibited enzyme, 1 = untreated enzyme; activation factor at 5 µM; 96,000 tested, under 10 active; AID 1025;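 active = activation factor of at least 2 at 5 µM in the primary screen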;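 also: 0 = wells with 2.5 mM tranylcypromine and 1 = vehicle-only wells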
* hit, by the source's call; · = not tested or not shown.

SMILES	CYP2C9 inh	sEH inhibitor	CYP2C19 inhib	CYP2C9 activ	sEH act	CYP2C19 activ
O=C(CSCc1ccc(F)cc1)Nc1ccccc1	-56	3	94*	1.6	-4	0.1
CC(C)CCOc1ccc(C(=O)O)cc1	83*	·	83*	0.2	·	0.2
CCCCNS(=O)(=O)c1ccc(OC)c(C)c1	·	10	·	·	-5	·
C/C(=C\C(=O)c1cccnc1)Nc1ccc(C(=O)O)cc1	33	-6	-15	0.7	6	1.2
Cc1cccc(C)c1OCC(=O)Nc1cccc(-c2nnc(-c3ccccc3)o2)c1	90*	15	55*	0.1	-14	0.5
Cn1c(=O)n(CCCOc2ccc(Br)cc2)c2ccccc21	8	-1	70*	0.9	-3	0.3
O=C(CSc1nc(-c2ccccc2)c(-c2ccccc2)[nH]1)Nc1nccs1	-3	8	-14	1	-5	1.1
Cc1ccccc1C(O)c1ccccn1 (stereo not drawn)	6	2	17	0.9	-1	0.8
COCC(=O)Nc1ccc(S(=O)(=O)NCCc2ccccc2)cc1	69*	-2	95*	0.3	5	0
COC(=O)c1ccc(CSc2nc3c(cnn3-c3ccc(C)c(C)c3)c(=O)[nH]2)o1	·	-3	·	·	2	·
CNc1nc(C)c(C(C)=O)cc1C#N	-4	6	-2	1	-4	1
C/C(=C\C(=O)c1ccccc1)NNc1nc2ccccc2s1	42	7	61*	0.6	-3	0.4
C=CCSc1nc(N)c(C(=O)Nc2ccccc2C)cc1C(N)=O	66*	6	68*	0.3	-1	0.3
CCn1c(C(=O)N2CCCC(C(=O)NCCCc3ccccc3)C2)cc2sccc21 (stereo not drawn)	·	94*	·	·	-94	·
Fc1ccc(-c2[nH]ncc2-c2nnnn2-c2ccccc2)c(F)c1	51*	-19	91*	0.5	20	0.1
COc1ccc(N2CCN(C(=O)C(CCSC)N=C3NS(=O)(=O)c4ccccc43)CC2)cc1 (stereo not drawn)	33	7	12	0.7	-8	0.9
CCN1C(c2ccc(F)cc2)=CS/C1=C(\C#N)c1nnc2n1-c1ccccc1SC2	-127	-1	29	2.3*	1	0.7
COc1ccc(C(C)C)cc1S(=O)(=O)n1cnc(C)c1	-1	2	6	1	-3	0.9
C=CCn1c(=O)c2c3c(sc2n2c(Nc4ccc(OC)cc4)nnc12)CCCC3	79*	6	21	0.2	-8	0.8
COc1ccc(OC)c2[nH]c(=O)c(CCNC(=O)C(C)C)cc12	-16	-25	15	1.2	24	0.8
CNC(=S)N1CCN(c2ccc(OC)cc2)CC1	15	6	70*	0.8	-3	0.3
O=C(CN1C(=O)C2CC=CCC2C1=O)NC1=NCCS1 (stereo not drawn)	2	2	-1	1	-2	1
O=C(NCC1CCCO1)C1CCCN(S(=O)(=O)c2cccc3nsnc23)C1 (stereo not drawn)	-25	12	-5	1.2	-10	1.1
COc1ccccc1N1CCN(C(=O)CN(c2ccc(C)c(C)c2)S(C)(=O)=O)CC1	-17	7	40	1.2	-7	0.6
CCOC(=O)c1ccc(NC(=O)N2CCN(CCc3ccccc3)CC2)cc1	66*	10	43	0.3	-6	0.6
SMILES	CYP2C9 inh	sEH inhibitor	CYP2C19 inhib	CYP2C9 activ	sEH act	CYP2C19 activ
COc1ccc(CCN(CC(=O)NC2CCCC2)C(=O)CCC(=O)Nc2cc(C)on2)cc1OC	30	·	6	0.7	·	0.9
CC(=O)Nc1ccc(N2S(=O)(=O)c3ccccc3S2(=O)=O)cc1	-133	·	11	2.3*	·	0.9
Cc1ccc(SCc2cc(=O)n3[nH]cnc3n2)cc1	·	8	·	·	-9	·
Cc1nc(SCC(=O)Nc2c(C)n(C)n(-c3ccccc3)c2=O)[nH]c(=O)c1C	·	14	·	·	-10	·
CC1=CC(C)(C)N2C(=O)C3(C(C#N)=C(N)OC4=C3C(=O)CCC4)c3c(C)c(C)cc1c32 (stereo not drawn)	13	-3	-9	0.9	2	1.1
CC(Nc1cc(N2CCCC2)ccc1[N+](=O)[O-])c1ccccc1 (stereo not drawn)	7	-12	-4	0.9	11	1
COc1ccc(CCNc2oc(-c3ccco3)nc2C#N)cc1	·	-4	·	·	8	·
CCOC(=O)Cn1c(=NC(=O)CSC(C)=O)sc2ccccc21	81*	·	40	0.2	·	0.6
COC(=O)c1c(NS(=O)(=O)c2ccc3ccccc3c2)sc2c1CCCC2	98*	22	100*	0	-24	0
COc1cc(C)c(Cl)cc1S(=O)(=O)n1ccnc1C	-52	-12	92*	1.5	6	0.1
O=C(C1Cc2ccccc2CN1S(=O)(=O)c1ccc(F)cc1)N1CCCCC1 (stereo not drawn)	7	-10	19	0.9	10	0.8
Cc1cccc(-n2c(SCC(=O)Nc3nonc3C)nnc2-c2ccoc2C)c1	54*	-2	45	0.5	0	0.6
CC1=C(C(=O)OC(C)C)C(c2ccc(C)o2)NC(=O)N1 (stereo not drawn)	·	9	·	·	-6	·
S=C1N(c2ccccc2)C(c2ccc(Cl)cc2)N2CCCN12 (stereo not drawn)	44	-15	63*	0.6	19	0.4
CCOc1cc(C(=O)N2CCOCC2)ccc1OCc1ccccc1	6	-18	-3	0.9	22	1
CC(C)NC(=O)c1cc(-n2cnnc2)ccc1Cl	-4	10	-5	1	-9	1.1
CC(C)Sc1nc(N2CCCC2)c2c(c1C#N)CC(C)(C)OC2	87*	·	61*	0.1	·	0.4
CC1=Nc2cccc3cccc(c23)N1	4	0	1	1	2	1
c1ccc(-c2nnc(Cn3c4ccccc4c4nc5ccccc5nc43)o2)cc1	·	1	·	·	-1	·
CCC(C)C(=O)N1c2ccccc2C(=C2SC(C(=O)OC)=C(C(=O)OC)S2)C(=S)C1(C)C (stereo not drawn)	72*	-9	76*	0.3	6	0.2
COC(=O)C(C)(C(=O)OC)c1ccccc1[N+](=O)[O-]	7	-1	8	0.9	-1	0.9
O=C(CN(c1ccc(F)cc1)S(=O)(=O)c1ccc2c(c1)OCCO2)Nc1ccccc1	65*	-18	29	0.4	21	0.7
COc1cccc(-c2nc(NCCN3CCOCC3)c3ccccc3n2)c1O	56*	-21	32	0.4	18	0.7
COC(=O)CN(n1cnnc1)S(=O)(=O)c1ccccc1	-22	-6	0	1.2	7	1

Bioassay records as filed in PubChem BioAssay.
